Bioassay records as filed in PubChem.
Artemis inh = Artemis endonuclease inhibitors, primary screen, biochemical, fluorescence intensity, FAM/BHQ-1 hairpin substrate; actives 0.78% (n = 30,000); recombinant Artemis, quenched FAM hairpin cleavage fluorescence; inhibition, % at 10 µM; Protein artemis (Homo sapiens), Q96SD1;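 active = at 10 µM dose, at least 30% inhibition, measured as corrected fluorescence normalized to stimulator and neutral control wells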
Target sequence (Q96SD1 whole entry, looked up): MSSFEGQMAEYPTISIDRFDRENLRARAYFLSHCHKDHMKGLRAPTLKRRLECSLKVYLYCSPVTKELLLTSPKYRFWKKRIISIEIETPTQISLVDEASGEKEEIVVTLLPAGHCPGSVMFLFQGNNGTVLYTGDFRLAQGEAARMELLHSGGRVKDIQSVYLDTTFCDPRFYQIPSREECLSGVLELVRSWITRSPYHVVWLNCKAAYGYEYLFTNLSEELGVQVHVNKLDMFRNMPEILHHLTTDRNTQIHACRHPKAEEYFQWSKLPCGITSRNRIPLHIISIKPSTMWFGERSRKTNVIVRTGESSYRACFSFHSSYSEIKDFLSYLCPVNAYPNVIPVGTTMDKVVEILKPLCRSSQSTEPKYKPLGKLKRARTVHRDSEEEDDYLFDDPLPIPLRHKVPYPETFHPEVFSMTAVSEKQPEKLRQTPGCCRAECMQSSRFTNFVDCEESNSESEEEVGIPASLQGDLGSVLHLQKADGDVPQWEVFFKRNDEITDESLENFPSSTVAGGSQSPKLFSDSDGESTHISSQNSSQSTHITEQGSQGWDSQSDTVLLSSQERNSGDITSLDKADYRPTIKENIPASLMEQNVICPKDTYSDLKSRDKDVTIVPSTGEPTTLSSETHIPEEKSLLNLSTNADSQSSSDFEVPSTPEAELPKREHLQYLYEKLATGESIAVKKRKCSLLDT
* hit, by the source's call. Shown is part of a subset that was picked to be rich in hits.

SMILES	Artemis inh
CCNC(=O)c1cc2c(=O)n3cccc(C)c3nc2n(Cc2ccc(C)cc2)c1=N	7
O=C(CSc1ncn[nH]1)NCCC(c1ccccc1)c1ccccc1	-2
CCN1CCc2nc(NC(=O)C(c3ccccc3)c3ccccc3)sc2C1	49*
COc1ccccc1-c1nnc(NC(=O)c2ccc(S(=O)(=O)N(C)C)cc2)o1	7
CCOC(=O)C(C)n1ncn2cccc2c1=O (stereo not given)	33*
CC(C)CCOc1ccc(Cl)cc1CN1CCOCC1	-11
CCOc1cccc(-c2nn3c(-c4cc(C)[nH]n4)nnc3s2)c1	6
Cc1sc2ncnc(NCCc3ccc(S(N)(=O)=O)cc3)c2c1C	-1
C=CCSc1nc(NC)c2sccc2n1	-8
Cc1cc(C)c(C(=O)C2OC(=O)C(C)(C)C(=O)C2(C)C)c(C)c1 (stereo not given)	4
OCCN(CCO)CC(O)COCCC12CC3CC(CC(C3)C1)C2 (stereo not given)	-11
Cn1c(-c2ccc(C=O)s2)nc2c3ccccc3c3ccccc3c21	46*
COCC(=O)N(Cc1cc2cc(OC)ccc2[nH]c1=O)c1ccc(C)cc1	-9
CC(=O)N1CCN2C(=O)C1CCCC(=O)c1cc(C)ccc12 (stereo not given)	-1
Cc1ccc(/C(O)=C2\C(=O)C(=O)N(c3cc(C)on3)C2c2cccc(Br)c2)cc1 (stereo not given)	12
CN1c2ccccc2Oc2c(c(=O)n(C)c(=O)n2C)C1c1cccc([N+](=O)[O-])c1 (stereo not given)	5
COc1ccc(OC)c(S(=O)(=O)NCC2CCCO2)c1 (stereo not given)	45*
CC(C)NC(=O)/C(=C/c1ccco1)c1ccccc1	-7
O=C(O)Cc1ccc(C(=O)c2ccccc2F)s1	0
CCN(CC)c1ccc(C=Nc2ccc(C#N)cc2)c(O)c1	2
Cc1csc(Sc2ccc([N+](=O)[O-])cc2C(=O)OCC(=O)NC(=O)NC(C)(C)C)n1	12
CSc1ncc2c(n1)-c1cc(C)ccc1SC2	12
O=C(N/N=C/c1ccc(-c2ccc(S(=O)(=O)Nc3ncccn3)cc2)o1)c1cc2ccccc2cc1O	33*
CC(C)(C)NC(=O)COC(=O)c1cc(S(=O)(=O)N2CCCCC2)ccc1N1CCOCC1	-1
CCOc1ccc2nc(NC(=O)C(CCSC)NS(=O)(=O)c3cccs3)sc2c1 (stereo not given)	-1
SMILES	Artemis inh
COC(=O)[C@@H]1[C@@H](C#N)C2(c3ccccc3-c3ccccc32)N(c2ccc(Cl)cc2)N1C#N	40*
Cn1cccc1/C=N/n1c(-c2ccccc2)n[nH]c1=S	-1
COc1cc(C2C(C(C)=O)=C(O)C(=O)N2CCc2ccc(OC)c(OC)c2)ccc1O (stereo not given)	1
COc1ccc(C(=O)c2c(C(F)(F)F)oc3c2C(=O)c2ccccc2C3=O)cc1	28
COc1ccc(C(=O)N2c3ccccc3C(=O)OC2c2ccc3c(c2)OCO3)cc1 (stereo not given)	-8
N#Cc1c(-c2ccccc2)c(-c2ccccc2)nn(CC(=O)NNC(=O)Nc2ccc(Cl)c(Cl)c2)c1=O	30*
Cc1ccc(/C=N\NC(=O)C2COc3cc4ccccc4cc3O2)o1 (stereo not given)	4
N#Cc1c(NCCN)nc(NCc2ccccc2)c2c1CCN(Cc1ccccc1)C2	58*
CCn1c(=O)c(C(=O)NCCCO)c(O)c2ccccc21	-7
COC(=O)c1ccc(C2/C(=C(/O)c3ccc(OC(C)C)cc3)C(=O)C(=O)N2c2cc(C)on2)cc1 (stereo not given)	32*
Cn1c(CO)cnc1SCc1ccc(Cl)cc1	11
O=C(Cc1cn2ccsc2n1)Nc1ccccc1Oc1ccccc1	-1
Cc1c(C=O)c2ccccc2n1CC(=O)N1CCc2ccccc2C1	-3
O=C(Nc1ccc(/C=C/c2nc3ccccc3o2)cc1)c1ccc(F)cc1	-7
Cc1ccc(-c2cc(C(F)F)n3ncc(C(=O)Nc4c(C)nn(Cc5c(Cl)cccc5Cl)c4C)c3n2)cc1	32*
CCN(CC)S(=O)(=O)c1ccc(NC(=O)CCC2CCCCC2)cc1	13
O=C(CCc1ccc(S(=O)(=O)NCCc2ccccc2)cc1)NCc1ccco1	-2
C/C(CC(=O)Nc1ccccn1)=N\NC(=O)C(=O)Nc1cccc(C)c1	1
CCOC(=O)c1sc(C)c2c1NC(C)(c1ccccc1)NC2=O (stereo not given)	-11
COc1cc(C)c(Cl)cc1S(=O)(=O)NCC1CCCO1 (stereo not given)	-1
O=C(O)c1nn(-c2ccccc2)ccc1=O	-7
C(/C=C/c1ccco1)=N/N1CCN(c2ccccc2)CC1	0
O=C(CSc1nnc(-c2cccnc2)n1Cc1ccccc1)NCc1ccccc1	2
Cc1[nH]n(-c2ccccc2)c(=O)c1C(C[N+](=O)[O-])c1ccc(Br)cc1 (stereo not given)	34*
COc1cccc(C2(O)CCN(C(=O)Cc3cccnc3)CC2)c1	-8
SMILES	Artemis inh
CCn1c(SCC(=O)c2ccc(O)c(O)c2)nnc1-c1ccccc1	13
Cc1ccc(Nc2nc(N)nc(CN3CCN(Cc4ccc5c(c4)OCO5)CC3)n2)cc1	1
C=CCOC(=O)C1=C(C)NC(SC)=C(C#N)C1c1ccc(OCC)cc1 (stereo not given)	0
COc1cc(C(=O)Nc2ccc(S(=O)(=O)Nc3cc(C)on3)cc2)cc(OC)c1OC	-7
CCCOc1ccc(N2C(=O)CC(N3CCC(c4nncn4CC)CC3)C2=O)cc1 (stereo not given)	-5
CC(OC(=O)C1CCN(S(=O)(=O)c2ccc(Cl)cc2)CC1)C(=O)N1CCc2ccccc21 (stereo not given)	1
COc1ccc(CC(=O)NC2=NCCS2)cc1	5
Cc1cccc(C)c1NC(=O)NC1(C(=O)NCCCN2CCOCC2)CCCCC1	-1
O=C(Cc1cn2ccsc2n1)Nc1nc2c(s1)CN(Cc1ccccc1)CC2	57*
O=C(Cc1ccsc1-c1ccccc1)NO	64*
COc1cccc(C(C(=O)NC2CCCC2)N(Cc2ccc(C)cc2)C(=O)c2ccco2)c1OC (stereo not given)	-4
COc1ccc2nc(NC(=O)C3CCCN(S(=O)(=O)c4cccs4)C3)sc2c1 (stereo not given)	40*
CN(C)c1ccc(/C=C/C=C2/SC(=S)N(c3ccccc3)C2=O)cc1	9
CC(=O)N(CC(=O)O)c1ccccc1C(=O)O	-3
Cc1ccccc1N(C(=O)Cn1nnc(-c2cccs2)n1)C(C(=O)NCCC(C)C)c1ccco1 (stereo not given)	2
CCOC(=O)c1c(C)sc(Sc2ccc(Cl)cc2[N+](=O)[O-])c1OC	-1
O=C(Nc1c(Cl)cc(Cl)cc1C(=O)NCc1cccnc1)c1ccc(Cl)cc1Cl	0
CCC(C)(C)c1nnc(NC(=O)c2ccc([N+](=O)[O-])cc2)s1	-4
Cc1ccc2[nH]c(=O)c(CN(Cc3ccc4c(c3)OCO4)Cc3nnnn3Cc3ccco3)cc2c1	35*
CCC(=O)Nc1ccc2oc(-c3ccccc3Br)nc2c1	-3
c1ccc2c(c1)c1ccccc1n1c(-c3ccc4c(c3)OCO4)nnc21	23
COc1ccccc1NC(=O)CN1CCN(CC(=O)Nc2ccc(OCc3ccccc3)cc2)CC1	5
CC1CCCCN1C(=O)c1ccc(S(=O)(=O)N2CCCCC2C)cc1 (stereo not given)	-3
O=c1c2c(-c3ccco3)csc2nc(SCc2cn3cccnc3n2)n1-c1ccccc1	31*
COc1ccc(NC(=O)CSc2nc(C)cc(C)n2)cc1	0
SMILES	Artemis inh
C(=N\N1CCN(C2c3ccccc3-c3ccccc32)CC1)/c1cccnc1	8
CCCCN1C(=O)NC2NC(=O)NC21 (stereo not given)	2
Cc1cc(-c2nnc3sc(-c4ccc(Cl)cc4Cl)nn23)n[nH]1	6
Cc1[nH]n(-c2ccccc2)c(=O)c1-c1cccc(Cl)c1	7
CC1(C)C(=O)Nc2ccccc2N1C(=O)COC(=O)c1ccc(Cl)c(S(=O)(=O)NCc2ccccc2)c1	8
CSc1nc2nc(-c3ccccc3)cc(=O)n2[nH]1	-2
